The source of these data is PubChem BioAssay AID2316 (Broad Institute, 2010).

Screen size: about 29,000 compounds; fewer than 10 were called active. Not all results are given here. A number with no mark means an inactive call. No rule for the calls is given here.

The experiment in a line: reversal of PD-1 mediated T-cell inhibition, primary screen, luminescence, primary human CD4 T cells, PD-L1 beads (AID 2316).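 Also: 0% = median vehicle wells and 100% = positive control.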 The settings on record: CellTiter-Glo 96 h, stronger effect = higher value. A general note: In ATP-based viability assays light output follows the ATP content of the culture.
For `C[C@@H]1CCCCO[C@@H](CN(C)C(=O)CCCN(C)C)[C@@H](C)CN([C@H](C)CO)C(=O)c2cc(NC(=O)Nc3ccc(F)cc3)ccc2O1`, the activation was 0.492%.
Under `C[C@@H]1CCCCO[C@@H](CN(C)S(=O)(=O)c2cccs2)[C@@H](C)CN([C@H](C)CO)C(=O)c2cc(NC(=O)Nc3ccc4c(c3)OCO4)ccc2O1` stands -0.659%.
Next, `C[C@H](CO)N1C[C@H](C)[C@@H](CN(C)Cc2ccccc2)Oc2c(NC(=O)C3CCOCC3)cccc2C1=O`: -1.74%; `COC(=O)c1scc(S(=O)(=O)C(C)(C)C)c1-n1cccc1`: -0.136%.
Under `COc1cc(/C=C/C(=O)O[C@@H]2O[C@H](CO[C@@H]3O[C@H](CO)[C@@H](O)[C@H](O)[C@H]3O)[C@@H](O)[C@H](O)[C@H]2OC(=O)/C=C/c2cc(OC)c(O)c(OC)c2)cc(OC)c1O` stands -0.424%; under `O=C(CCCN1C(=O)c2ccccc2C1=O)Nc1cccc2c1CCCC2`, 1.14%; under `CCC1(C)C(=O)C=C2C(=COC(C)=C2C)C1O` (centres undefined), 0.686%.
Take `CCCOc1ccc(C(=O)C2C(=O)C(=O)N(c3nc(C)c(C(=O)OC)s3)C2c2ccco2)cc1` (centres undefined): the activation was 1.4%.
Consider `Cc1ccc(S(=O)(=O)Nc2cccc3c2O[C@@H](CN(C)CC2CCCCC2)[C@H](C)CN([C@@H](C)CO)C3=O)cc1`, for which the activation was 3.09%.
Next, `C[C@H]1CN([C@@H](C)CO)C(=O)Cc2cc(NC(=O)Nc3ccc(F)cc3)ccc2O[C@@H]1CN(C)C(=O)NC1CCCCC1`: 0.349%; `COc1ccc(S(=O)(=O)NCc2ccccn2)cc1I`: 1.57%.
For the compound `C[C@H](CO)N1C[C@H](C)[C@@H](CN(C)Cc2ccccc2)Oc2ccc(NC(=O)CCCN(C)C)cc2C1=O`, the activation is 1.04%.
Next, `Cc1noc(C)c1NC(=O)Nc1ccc2c(c1)C(=O)N([C@H](C)CO)C[C@H](C)[C@@H](CN(C)C(=O)Nc1ccccc1)O2`: 1.04%; `C[C@H](CO)N1C[C@H](C)[C@H](CN(C)Cc2ccc3c(c2)OCO3)Oc2c(cccc2N(C)C)C1=O`: 0.478%.
Next, `C[C@H]1CN([C@@H](C)CO)C(=O)c2cccc(NC(=O)CCCCCC(=O)Nc3ccccc3N)c2O[C@@H]1CN(C)CC1CCCCC1`: 0.769%; `CS(=O)(=O)N(CC(=O)NC1CC1)c1ccc(Cl)c(C(F)(F)F)c1`: -0.255%; `CCOC(=O)c1cnn2c(C(F)(F)F)cc(C)nc12`: 0.193%.
Under `COC(=O)c1ccccc1NC(=O)C(C)Oc1ccccc1F` (centres undefined) stands 2.99%; under `COc1ccc(N2C(=O)CC(SCC(=O)Nc3ccccc3F)C2=O)cc1` (centres undefined), 1.75%; under `COc1ccc(C)cc1S(=O)(=O)N(C)CC(=O)Nc1ccc(Br)cc1F`, 1.42%.
On to `Cc1ccc(S(=O)(=O)Nc2ccc3c(c2)C(=O)N([C@H](C)CO)C[C@H](C)[C@@H](CN(C)C(=O)Nc2ccc4c(c2)OCO4)OCCCC[C@@H](C)O3)cc1`, for which the activation was 0.503%.
Next, `CCCCn1c(O)c(C#N)c(C)cc1=O`: 1.29%.
Next, `Cc1ccc(-c2csc3ncn(CC(=O)Nc4ccc(F)c(Cl)c4)c(=O)c23)cc1C`: -0.0295%.
Under `COc1ccc(NC(=O)N(C)C[C@@H]2OCCCC[C@@H](C)Oc3ccc(N(C)C)cc3C(=O)N([C@H](C)CO)C[C@@H]2C)cc1` stands 0.076%.
`O=S(=O)(c1ccc(Cl)cc1)c1nc(-c2ccccc2F)oc1NCCN1CCOCC1`: the activation was -0.673%.
Under `NC(=O)c1c(NC(=O)c2cnn3c(C(F)F)cc(-c4ccccc4)nc23)sc2c1CCCC2` stands -5.98%; under `C[C@@H]1CN([C@H](C)CO)C(=O)c2cc(NC(=O)Cc3cn(C)c4ccccc34)ccc2O[C@H]1CN(C)S(C)(=O)=O`, -1.87%; under `Cc1ccc(S(=O)(=O)Nc2cccc3c2O[C@@H](CN(C)C(=O)Nc2ccccc2)[C@H](C)CN([C@@H](C)CO)C3=O)cc1`, 2.15%.
Next, `COc1ccc(S(=O)(=O)N(C)C[C@H]2Oc3ccc(NS(=O)(=O)c4c(C)noc4C)cc3CC(=O)N([C@@H](C)CO)C[C@H]2C)cc1`: -0.136%.
With `COc1ccc(NC(=O)CSc2nc(-c3cccs3)cc(-c3ccsc3)c2C#N)cc1OC`, the activation is -6.31%.
Under `O=C(CCc1nc(-c2ccccc2Cl)no1)Nc1ccc(Cl)c(Cl)c1` stands 1.17%; under `C=CCSc1nc(N)cc(=O)[nH]1`, 0.998%; under `C[C@@H]1CN([C@H](C)CO)C(=O)Cc2cc(NS(=O)(=O)c3ccc(Cl)cc3)ccc2O[C@H]1CN(C)S(=O)(=O)c1cccs1`, -2.73%.
Under `O=C(c1ccc(Cl)cc1)n1c(=O)oc2cc(Cl)ccc21` stands -0.599%; under `Cc1ccccc1NC(=O)CSc1nnc(-c2ccc([N+](=O)[O-])cc2)n1C`, 0.454%.
On to `C[C@H]1CN([C@@H](C)CO)C(=O)c2cc(NS(=O)(=O)c3ccc(Cl)cc3)ccc2O[C@H]1CN(C)Cc1ccc(Oc2ccccc2)cc1`, for which the activation was 0.482%.
Under `O=C1Cc2ccc(F)cc2CC1C1=Cc2ccc(F)cc2CC1` (centres undefined) stands -8.11%; under `Cc1ccc([N+](=O)[O-])cc1N(CC(=O)Nc1ccc(Cl)c(C(F)(F)F)c1)S(C)(=O)=O`, 3.56%; under `N/C(CSc1nc2ccccc2s1)=N\O`, -0.165%.
Next, `C[C@@H]1CN([C@H](C)CO)C(=O)Cc2cc(NC(=O)NC3CCCCC3)ccc2O[C@H]1CN(C)S(C)(=O)=O`: 2.26%.
Next, `CC(C)(C)c1cn2c3ccccc3nc2n1CCN1CCOCC1`: -2.35%.
With `O=C(c1ccco1)N1CCN(CCOc2ccccc2)CC1`, the activation is 4.48%.
Next, `COc1ccc(S(=O)(=O)Nc2ccc3c(c2)CC(=O)N([C@H](C)CO)C[C@@H](C)[C@@H](CN(C)C(=O)Nc2cccc4ccccc24)O3)cc1`: 0.476%; `C[C@@H]1CCCCO[C@@H](CN(C)S(=O)(=O)c2cn(C)cn2)[C@@H](C)CN([C@H](C)CO)C(=O)c2cc(NC(=O)c3ccncc3)ccc2O1`: 3.7%.
Under `C[C@@H]1CCCCO[C@H](CN(C)S(=O)(=O)c2cccs2)[C@@H](C)CN([C@H](C)CO)C(=O)c2cc(NC(=O)Nc3ccccc3)ccc2O1` stands -1.94%.
Next, `COc1ccc(NC(=O)Nc2ccc3c(c2)CC(=O)N([C@@H](C)CO)C[C@H](C)[C@@H](CN(C)Cc2ccc4c(c2)OCO4)O3)cc1`: 0.816%.
With `COc1ccc(S(=O)(=O)Nc2ccc3c(c2)C(=O)N([C@H](C)CO)C[C@H](C)[C@@H](CN(C)S(C)(=O)=O)OCCCC[C@@H](C)O3)cc1`, the activation was 0.638%.
As to `C[C@@H]1CN([C@@H](C)CO)C(=O)c2cc(NC(=O)Nc3ccccc3)ccc2O[C@@H]1CN(C)Cc1ccccc1`, the activation is 1.95%.
Under `C[C@@H]1CN([C@H](C)CO)C(=O)c2cc(NS(=O)(=O)c3ccccc3)ccc2O[C@H]1CN(C)C(=O)Nc1ccc2c(c1)OCO2` stands 1.11%; under `COc1ccc(N(Cc2cc3ccccc3[nH]c2=O)C(=O)c2cccc(OC)c2)cc1`, 1.92%; under `C[C@H]1CN([C@@H](C)CO)C(=O)c2cccc(NC(=O)c3cnccn3)c2O[C@@H]1CN(C)Cc1ccc(Oc2ccccc2)cc1`, -2.26%.
In the case of `Cc1ccc(C23CC4CC(CC(CN)(C4)C2)C3)cc1C`, the activation was -7.62%.
Under `O=C(Nc1ccccc1)C(=S)Nc1ccccc1` stands -0.0947%.
In the case of `Cc1noc(C)c1NC(=O)N(C)C[C@@H]1Oc2ccc(NC(=O)Nc3ccc(F)cc3)cc2C(=O)N([C@H](C)CO)C[C@@H]1C`, the activation is -0.0779%.
For `CN1CCN(S(=O)(=O)c2ccc(NC(=O)C3CC=CCC3C(=O)O)cc2)CC1` (centres undefined), the activation was 1.99%.
Next, `Cc1cc(C)c(NC(=O)CSc2nnc(-c3ccccc3)n2-c2ccc(F)cc2)c(C)c1`: 1.56%.
Next, `COc1ccc(NC(=O)c2ccc(OCC(=O)Nc3ccccc3F)cc2)cc1Cl`: 0.553%; `COc1ccc(NC(=O)N(C)C[C@@H]2Oc3ccc(NC(=O)Nc4ccccc4)cc3CC(=O)N([C@H](C)CO)C[C@@H]2C)cc1`: -0.196%.
Under `CCOC(=O)CCSc1nnc2c3ccccc3n(C)c2n1` stands -0.845%; under `Cc1noc(C)c1NC(=O)Nc1ccc2c(c1)C(=O)N([C@H](C)CO)C[C@@H](C)[C@@H](CN(C)C(=O)NC(C)C)O2`, 0.338%.
`O=C(CSc1nnc(-c2ccccc2)n1-c1ccc(Cl)cc1)Nc1ccc(Cl)cc1`: the activation was -11.8%.
For `CCc1cc(C)cc(OCC(O)Cn2cnc3ccccc32)c1` (centres undefined), the activation is -5.01%.
Next, `CN1CCN(C(=O)CCc2nc(-c3ccc(Cl)cc3)no2)CC1`: -0.127%; `O=C(CSc1nnc2ccc3ccccc3n12)Nc1ccc2c(c1)OCCO2`: 0.368%; `c1ccc(Nc2ncnc3sc(-c4ccccc4)cc23)cc1`: -0.968%.
Under `CCCC(=O)Nc1ncnc2c1ncn2[C@@H]1O[C@@H]2OP(=O)(O)OC[C@H]2[C@H]1OC(=O)CCC` stands 4.46%; under `CCOc1ccc2nc(Nc3nc(C)c(Cc4ccc(C)cc4)c(=O)[nH]3)nc(C)c2c1`, -0.875%; under `COc1ccc(C(=O)CSc2nnc(-c3cccc(C)c3)n2-c2ccccc2)cc1`, 1.1%.
Next, `Cc1ccc(S(=O)(=O)N(C)C[C@@H]2Oc3c(NC(=O)C4CC4)cccc3C(=O)N([C@H](C)CO)C[C@H]2C)cc1`: 1.35%.
